A selection: hits, their analogues and other compounds. The true share with any hit is near 2.9%.
SMARCA2 activ: increases SMARCA2 function in MMTV reporter cells. MG213 cells, MMTV-luciferase reporter, dexamethasone, overnight. activation, % at 9.1 µM. 370,000 compounds, 1% hits; in the data active = activation above about 7.8%;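 note: 0% = vehicle wells and 100% = reference activator wells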
FAS-TE inh: FAS thioesterase (human) inhibition; P49327; recombinant FAS-TE, OMFH fluorogenic substrate, fluorescence endpoint; inhibition, % at 15 µM; 360,000 compounds, 0.67% hits;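 active = compounds whose normalised, plate-corrected inhibition of enzyme fluorescence in the single-dose primary screen is 50% or more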;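 note: 0% = DMSO with enzyme and 100% = substrate without enzyme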
FXN GAA850 act: activators of GAA850 frataxin (FXN) promoter | HEK293 lucGAA850 FXN promoter luciferase reporter, 24 h; percent of 10 µM SAHA response | activation, % at 6 µM | 360,000 compounds, 0.56% hits | AID 540364;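 active = activation above the average of all compounds screened plus 3 SD, cutoff fixed separately per campaign, cut at about 7.5% in these data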;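 note: 0% = DMSO wells and 100% = 10 µM SAHA wells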
KLK7 zymogen act: proKLK7 (human) activation, primary screen. P49862. purified proKLK7, EDANS-DABCYL substrate fluorescence; 100% is mature enzyme control, 0% vehicle. activation, % at 7 µM. 370,000 compounds, 0.9% hits. AID 652039;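 active = activation above the mean of all tested compounds plus 3 SD, computed per campaign excluding outliers beyond control limits, cut at about 13% in these data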
Target sequence (P49862 whole entry, looked up): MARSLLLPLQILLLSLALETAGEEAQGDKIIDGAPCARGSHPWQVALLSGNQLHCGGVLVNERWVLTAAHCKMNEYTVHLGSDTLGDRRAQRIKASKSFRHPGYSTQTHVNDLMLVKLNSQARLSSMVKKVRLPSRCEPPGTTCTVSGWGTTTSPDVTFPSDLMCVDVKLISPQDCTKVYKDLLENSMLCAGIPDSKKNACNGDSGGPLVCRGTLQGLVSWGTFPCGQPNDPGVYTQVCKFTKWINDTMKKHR
KLK7 act conf: confirmation of human kallikrein-7 zymogen activators; shares compounds with KLK7 zymogen act; purified proKLK7, EDANS-DABCYL substrate fluorescence; scaled: vehicle 0, mature enzyme 100; activation, % at 7 µM; 3,200 compounds, 68% hits;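 active = activation, as change over the incubation, above the mean of all tested compounds plus 3 SD, cut at about 13% in these data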
EDANS-DABCYL int: counter-screen for kallikrein-7 activators: EDANS-DABCYL optical interference; shares compounds with KLK7 zymogen act; EDANS-DABCYL substrate fluorescence interference, no enzyme, 4 h; solvent 0%, active enzyme control 100%; activation, % at 7 µM; 3,200 compounds, 80% hits;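 active = activation above the all-compound mean plus 3 SD, ignoring values outside control-based bounds, cut at about 4.8% in these data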;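 note: value is the 4 h activation minus the activation read at time zero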
EDANS interf: EDANS fluorescence interference in dose response, no enzyme | EC50, µM | AID 720493 | 250 compounds, 20% hits | shares compounds with KLK7 zymogen act | EDANS-DABCYL peptide fluorescence interference;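 active = compounds that raise the fluorescence signal in this interference counterscreen, with EC50 at or below 10 µM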;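 note: intact quenched peptide substrate alone read at 355 nm excitation and 520 nm emission; signal is fluorescence gain from T0 to T4 after four hours at room temperature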
Starred values were filed as active, the others as inactive; i = inactive; . = no result given.

SMILES | SMARCA2 activ | FAS-TE inh | FXN GAA850 act | KLK7 zymogen act | KLK7 act conf | EDANS-DABCYL int | others
CC(=O)C(C)Oc1ccc2c3c(c(=O)oc2c1)CCCC3 (centres undefined) | 2.0 | -2.3 | 3.0 | 1.2 | . | .
O=C(CSc1nc2ccccc2c(=O)n1-c1ccccc1)N/N=C/C=C/c1ccccc1[N+](=O)[O-] | -1.0 | 23.0 | 1.8 | 0.4 | . | .
CC(=O)C1=C(NC(=O)c2ccccc2F)C[C@@H]2[C@H]1C2(C)C | 0.4 | 11.5 | -0.1 | 0.3 | . | .
CCN(CC)CCN1C(=O)c2ccccc2NC1c1cccc(F)c1 (centres undefined) | 2.1 | -7.1 | 2.4 | 71.5* | 34.8* | 33.4*
CC1CCN(C(=O)c2ccc(N3C(=O)c4ccccc4C3=O)cc2)CC1 | -1.6 | -3.2 | 0.4 | -0.3 | . | .
COn1c(-c2ccccc2)c(C=O)c2ccccc21 | -0.8 | 15.6 | 1.9 | -0.5 | . | .
COc1ccc(/C=C/C(=O)c2ccc(O)cc2)cc1 | 3.2 | -4.7 | 1.6 | 12.7* | 4.3 | 2.1
CCOC(=O)Cn1c2ccccc2c2nc3ccccc3nc21 | 3.7 | -0.6 | 0.9 | 0.0 | . | .
CC(=O)Nc1ccc(S(=O)(=O)Nc2nc3ccccc3nc2-n2ccc(=NC(=O)c3ccccc3)cc2)cc1 | -4.8 | 0.6 | 0.3 | 39.0* | 39.9* | 16.0* | EDANS interf=i
COc1ccc(C2CC(=O)c3cc(OC)ccc3O2)cc1 (centres undefined) | 0.5 | 11.1 | -0.1 | 2.8 | . | .
COc1cc(-c2nc3ccc(N4CCN(C)CC4)cc3[nH]2)cc(OC)c1OC | -2.8 | -2.6 | 1.6 | 81.1* | 64.0* | 70.4*
Cc1cc(=O)oc2cc(NS(=O)(=O)c3ccccc3)ccc12 | 1.5 | 0.8 | 1.2 | 66.6* | 76.3* | 76.3*
Cc1cccc2c1-c1sc(C(=O)NCCCN3CCCC(C)C3)cc1CO2 (centres undefined) | 1.1 | -4.4 | -0.3 | 47.6* | 62.1* | 70.2*
C=CCN1C(=O)C(O)(CC(=O)c2ccc(N)cc2)c2ccccc21 (centres undefined) | 0.2 | -7.5 | 0.5 | 0.3 | . | .
CCN(CC)CCN1C(=O)c2ccccc2NC1c1ccc(F)cc1 (centres undefined) | 0.6 | -5.6 | 1.4 | 91.5* | 37.0* | 34.5*
CCCCCCC12C(=Cc3cc4c(cc31)OCCO4)c1cc(OC)c(OC)cc1C(CC(=O)OC)N2C(=O)OC (centres undefined) | -3.6 | . | . | 17.3* | -5.0 | -16.5
CN1C(=O)c2ccccc2N(C)C1c1ccc2c(c1)OCO2 (centres undefined) | -0.4 | -6.2 | -0.6 | 18.6* | 22.0* | 17.6* | EDANS interf=>69.5
CN(C)c1ccc(NC(N)=S)cc1 | 1.9 | -9.0 | 1.4 | 0.9 | . | .
O=C(NN=C1CCCC1)c1cc(Cl)cc(Cl)c1O | 0.9 | -2.1 | 0.8 | 17.5* | 12.2 | 15.4*
CC1CC(C)CN(CCCNC(=O)c2cc3c(s2)-c2ccccc2OC3)C1 (centres undefined) | -3.4 | -0.3 | -0.1 | 43.7* | -37.2 | -60.5
O=C(N=c1ccn(-c2nc3ccccc3nc2NS(=O)(=O)c2ccccc2)cc1)c1ccccc1Cl | 2.1 | -4.4 | 1.8 | 1.8 | . | .
Cc1cc(Cl)c2oc(C(=O)NCCN3CCCCC3CO)c(C)c2c1 (centres undefined) | -1.0 | -4.6 | 3.5 | -0.3 | . | .
Cc1nn2cc(-c3ccccc3)nc2[nH]c1=O | -0.6 | -10.8 | 1.0 | 49.2* | 74.4* | 79.7*
Cc1ccc(C(=O)NCc2ccc3c(c2)OCO3)c(C)c1 | -1.4 | 1.7 | 3.0 | -0.1 | . | .
CCC(=O)Oc1ccc2c(C)c(Cl)c(=O)oc2c1 | 3.4 | 9.7 | 1.6 | 40.0* | 671.6* | 655.1*
SMILES | SMARCA2 activ | FAS-TE inh | FXN GAA850 act | KLK7 zymogen act | KLK7 act conf | EDANS-DABCYL int | others
CCC(CO)Oc1cc(NC(=O)c2ccccc2N)c2ncn(C(C)C)c2c1 (centres undefined) | 0.4 | -1.2 | -1.3 | 0.0 | . | .
O=C1C(=Cc2cccs2)C(=O)c2ccccc21 | -1.8 | -8.1 | 1.3 | -0.6 | . | .
Cn1c2ccccc2c(=O)c2ccc(F)cc21 | 4.3 | -6.4 | 5.1 | 12.7* | 49.8* | 43.8*
COc1ccc(CNC(=O)Nc2ccc3c(c2)c(=O)n(C)n3Cc2cc(C)cc(C)c2)cc1 | 0.4 | 2.6 | -0.8 | -10.0 | . | .
CCc1ccc(OCc2nnc(SCC(=O)NC3CCCCC3)o2)cc1 | -0.2 | 4.7 | 2.6 | -0.3 | . | .
Cc1cc2[nH]c(=O)c(=O)[nH]c2cc1S(=O)(=O)NC1CCC(C)CC1 (centres undefined) | -2.4 | 15.2 | 0.9 | 14.8* | 7.5 | 4.1*
N#CC1=C(N)Oc2cc(O)c(Cl)cc2C1c1ccccc1F (centres undefined) | -2.4 | -16.6 | 2.1 | 15.8* | -3.4 | 1.0
COc1ccc(-c2cc(C(F)(F)F)nc(S(C)(=O)=O)n2)cc1 | -10.4 | 9.9 | 4.9 | 0.8 | . | .
O=C(Nc1ncc2c(n1)-c1ccccc1OC2)c1ccccc1Cl | -2.1 | 5.7 | 2.6 | 15.7* | -0.4 | -2.2
CCOC(=O)CC(=O)CSc1nc2c(cc1C#N)CCCCC2 | 5.7 | 2.4 | 5.0 | 29.0* | 58.8* | 61.7*
COc1cc2cc(Oc3ccc4ccc(=O)oc4c3)c(=O)oc2cc1OC1OC(COC(=O)CC(C)(O)CC(=O)O)C(O)C(O)C1O (centres undefined) | -1.0 | -3.3 | 1.7 | 20.7* | 33.6* | 31.1*
N#CCSc1nc2c(cc1C#N)CCCCCC2 | -4.1 | 15.3 | 5.6 | 14.8* | 34.0* | 33.4*
C=CCn1c(-c2ccc(Cl)cc2)c[nH]c1=S | -8.0 | -10.0 | 0.6 | 0.3 | . | .
CN(C)c1nc(OCCNC(=O)COc2ccc(Cl)cc2Cl)nc(N2CCOCC2)n1 | 4.4 | -1.5 | 5.0 | -0.3 | . | .
N#Cc1cc([N+](=O)[O-])ccc1NCCCn1ccnc1 | 1.0 | -1.3 | 3.4 | 0.5 | . | .
CC[C@@H]1C(c2ccccc2)=NN(c2ccccc2)[C@H]1C(=O)N1CCOC1=O | 0.4 | 3.6 | -1.4 | 186.8* | 161.1* | 131.2*
CS(=O)(=O)N(CC(=O)N1CCOCC1)c1ccc2c(c1)OCO2 | -0.9 | -6.8 | -1.3 | 17.2* | 0.5 | -0.4
CCS(=O)(=O)c1ccc(O)c(NC(=O)COc2ccc(C)cc2)c1 | 4.6 | -6.7 | 1.1 | 0.0 | . | .
CCCN1CCN(CCCNC(=O)c2cc3c(s2)-c2ccccc2OC3)CC1 | 7.2 | -5.0 | 1.8 | 37.5* | 71.4* | 76.3*
OC[C@H]1O[C@@H](c2nc(-c3nc(-c4ccc(F)cc4)no3)cs2)[C@H](O)[C@@H]1O | 0.0 | -7.2 | 3.9 | -0.7 | . | .
Cn1c(N)c(C(=O)Nc2ccccc2F)sc1=S | -4.1 | -4.0 | 1.5 | -0.3 | . | .
CC[C@]12c3[nH]c4cc(-c5ccco5)ccc4c3CCN1C(=O)[C@@H](CC(=O)NCCN1CCOCC1)C[C@@H]2C(=O)N1CCN(C(=O)c2ccco2)CC1 | 0.7 | -1.7 | 1.2 | 88.3* | 63.7* | 86.1*
CCOC(=O)c1ccc(C(=O)OCC)c(NC(=S)Nc2ccc([N+](=O)[O-])cc2OC)c1 | -2.6 | -20.3 | 6.0 | 13.2* | 11.6 | 6.9*
OC(c1cccc(Cl)c1)c1nccc2ccccc12 (centres undefined) | 1.9 | 4.3 | 2.7 | -0.4 | . | .
COc1ccc(NC(=O)CCN2C(=O)c3ccccc3C2=O)c(OC)c1 | -2.6 | -6.2 | 1.9 | -0.1 | . | .
COc1cc(/C=C/C(=O)O)cc(S(=O)(=O)NNC(=O)c2cc(C)oc2C)c1OC | 0.9 | -7.0 | 1.2 | -0.3 | . | .
COC(=O)c1cc(=O)c2c(ccc3oc(=O)ccc32)[nH]1 | -0.6 | 0.6 | . | 171.6* | 220.0* | 220.1*
Cc1ccc(-n2nnnc2SCC(=O)c2c(N)n(CC(C)C)c(=O)n(C)c2=O)cc1 | -2.5 | -5.5 | -2.2 | -0.1 | . | .
